# Screening data (PubChem BioAssay)
# A selection: hits, their analogues and other compounds. The true share with any hit is near 17%.
# HepG2 viability: HepG2 cytotoxicity, counter-screen for TGF-b inhibitors. 0.76% of 410,000 active. HepG2 CAGA-GFP viability, ATP luminescence, 18 h. Potency, µM (doses to about 46.1 µM), without a hit: at the top dose activity change, negative = cytotoxicity, most hits filed as cytotoxic
#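 CellTiter-Glo luminescence gave cytotoxicity after 18 hours at 37 degrees C. The cells were HepG2 CAGA-GFP in 1% FBS DMEM, stimulated with 500 pg/mL TGF-beta after compound addition. %Activity was normalised to no-cell wells (complete cell-killing) and DMSO (no toxicity), and curves were fitted and classified.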
# TGFb SMAD3 inh: TGF-b pathway inhibition; 1.2% of 410,000 active; Potency, µM (titrated, usually from 46.1 µM), inactives show at the top dose activity, negative = inhibition, usual class: inhibitors; AID 588855; HepG2 CAGA-GFP TGF-b/SMAD3 reporter, GFP fluorescence, 18 h; TGF-beta stimulated, 500 pg/mL final; further: on the % scale 0 is the no-effect control and ±100 the full control effect; nearly all actives have a fitted effect of over 65% in size
#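 TGF-beta reporter screen: HEPG2 CAGA-GFP, 1% FBS, 500 pg/mL TGF-beta final, 18 h; per-cell GFP summed per well; curves fitted and categorized by class.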
# ATXN viability: viability counter-screen for ATXN expression inhibitors; S2 cells (HEK-293 line with an ATXN2-luciferase reporter) viability, CellTiter-Fluor protease fluorescence, 24 h; Potency, µM (series often up to 56.7 µM), hits mostly cytotoxic; 0.49% of 400,000 active; further: nearly all actives have a fitted effect of over 40% in size
# DT40 TDP1 CPT: DT40-hTDP1 cell growth loss with CPT. chicken DT40 Tdp1-/-;hTDP1 cells + 20 nM CPT, ATP luminescence, 48 h. Potency, µM (titrated, usually from 46.2 µM), for the others: at the top dose activity change, negative = growth inhibition, actives largely listed as inhibitors. 12% of 420,000 active; further: on the % scale 0 is the no-effect control and ±100 the full control effect; nearly all actives have a fitted effect of over 55% in size
#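 Chicken DT40 Tdp1-/- cells stably complemented with human TDP1 were seeded at 400 cells/well in medium containing 20 nM camptothecin, exposed to pin-transferred compounds, and grown at 37 °C for at least 48 hr. Viability was read as ATP luminescence.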
# ATXN2 expr inh: ATXN2 expression inhibition. AID 1745845. Potency, µM (top dose mostly 57 µM), for the others: at the highest dose activity change, negative = inhibition, usual class: inhibitors. 0.72% of 360,000 active. HEK-293 ATXN2-luciferase reporter, luminescence, 24 h; further: on the % scale 0 is the no-effect control and ±100 the full control effect; nearly all actives have a fitted effect of over 55% in size
#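 qHTS (up to 57 uM final) was run with 24 h compound exposure of reporter cells at 37 °C. Each well was multiplexed: SteadyGlo luminescence measured ATXN2-luciferase expression after a fluorogenic Gly-Phe-AFC viability readout (25 uM final).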
# DT40 TDP1 no CPT: qHTS for Inhibitors of human tyrosyl-DNA phosphodiesterase 1 (TDP1): qHTS in cells in absence of CPT | 15% of 420,000 active | DT40 Tdp1-/- hTDP1 cells, no CPT, ATP luminescence, 48 h | AID 686978, 2013 | Potency, µM (top dose mostly 46.2 µM), inactives show top-dose activity change, negative = growth inhibition, usual class: inhibitors; further: on the % scale 0 is the no-effect control and ±100 the full control effect; nearly all actives have a fitted effect of over 55% in size
#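 Readout: luminescence from CellTiter-Glo after 30 min in the dark at RT. Cells: DT40 Tdp1-/- with stable hTDP1, 400/well. Exposure: compounds alone, ≥48 hr, 37 °C.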
# Active calls of the source: *; i = inactive; ? = inconclusive; · = not tested or not shown; [ ] = another dose, or the depositor's remark. The call rests on the fitted dose curve; in most records, active means well fitted curve in the direction sought with a large enough effect; inconclusive means small, poorly fitted or top-dose-only effect, or another doubt; inactive means no such curve, though single readings can be large; an effect the other way counts as inactive or inconclusive. Potency means the concentration at half of the fitted maximal effect.
SMILES,HepG2 viability,TGFb SMAD3 inh,ATXN viability,DT40 TDP1 CPT,ATXN2 expr inh,DT40 TDP1 no CPT
COC(=O)Cn1c(C(=O)N(C)C)cc2c1C[C@H]1CN(C(=O)c3ccccc3)[C@@](Cc3ccc(F)cc3)(C(=O)OC)[C@@H]21,·,·,i,?,10.3%,?
COc1ccc2cc3cc(C(=O)N4CCCCC4C)oc3nc2c1 (stereo not given),-30.2%,0.9%,?,16.4µM*,·,?
Cc1cc(C(=O)NC2CC(C)(C)Cc3c2cnn3-c2ccccc2C)c(C)o1 (stereo not given),-7.3%,0.0%,i,?,50.9%,-27.6%
CCOc1ccc(NC(=O)CN(C)C(=O)CCCOc2ccc(Cl)c(C)c2)cc1OCC,-19.5%,4.9%,i,14.6µM*,8.8%,23.1µM*
CCOC(=O)c1cc(-c2ccccc2)sc1NC(=O)c1cc(OC)c(OC)c(OC)c1,17.0%,10.5%,?,?,-2.1%,18.4µM*
CCc1ccccc1S(=O)(=O)Cc1ccc(C(=O)N2CCN(c3ccccc3OC)CC2)o1,-53.4%,?,?,8.2µM*,?,13µM*
Cc1cc[n+](CCC2CCCCC2)cc1,-8.8%,?,·,10µM*,·,11.2µM*
Cc1ccc(-n2[nH]c(C)c(N=Nc3cccc(-c4cccc(C(=O)O)c4)c3O)c2=O)cc1C,·,·,i,·,?,·
CCOC(=O)C1=CC[C@@H](c2ccc(F)cc2)N(S(=O)(=O)c2ccc(C)cc2)[C@H]1c1ccccc1,-11.1%,?,i,16.4µM*,-14.3%,23.1µM*
CC1CCN(C(=O)c2[nH]cnc2C(=O)Nc2cccc(Cl)c2)CC1,26.4%,12.8%,i,?,-12.6%,?
COc1ccc(CCNC(=O)C(=O)NCC2OCCN2S(=O)(=O)c2ccccc2)cc1OC (stereo not given),-50.8%,-10.5%,i,?,-10.8%,-18.6%
COC(=O)c1cc(Br)c(N)cc1OC,-6.9%,1.6%,?,-5.0%,2.3%[11.3 µM],16.2%
O=C(NC1CCCCC1)C1CCCN(S(=O)(=O)c2ccc(F)cc2)C1 (stereo not given),3.1%,-14.3%,i,-19.3%,16.6%,?
CCOc1ccc(NC(=O)CSc2ccc(-c3sc(-c4ccccc4)nc3C)nn2)cc1,4.5%,2.0%,·,-88.5%,·,?
O=[N+]([O-])c1ccc(COc2ccc(CN3CCCCC3)cc2)cc1,-34.0%,10.5%,i,?,12.6%,?
Cc1nc(N)c(C#N)c(-c2ccccc2)c1C,29.4%,0.0%,i,-4.9%,5.7%,?
CC(=O)c1cc(-c2ccccc2)n(CC(=O)NCCc2ccc(C)cc2)c1C,3.3%,0.0%,·,14.6µM*,·,8.2µM*
c1ccc(CN2CCN(c3cnc4ccccc4n3)CC2)cc1,-20.7%,-12.8%,i,-23.5%,·,?
Clc1ccc2c(c1)-c1ccccc1C1=NCCN12,-2.5%,?,?,-104.9%,·,1.64µM*
CCOC(=O)C1=C(c2ccccc2)NC(SCC(=O)Nc2ccc(C)cc2)=C(C#N)C1c1ccco1 (stereo not given),-38.2%,?,i,?,-12.8%,?
CC(C)c1ccc(NC2CCCN(C(=O)c3ccsc3)C2)cc1 (stereo not given),-26.4%,-4.0%,i,23.1µM*,-34.7%,18.4µM*
COc1ccc(NC(=O)c2cc3c(=O)n(Cc4cccs4)ccc3nc2C)c(OC)c1,-8.4%,?,i,16.4µM*,-15.7%,?
COc1ccccc1N(CC(=O)N/N=C/c1ccc(C(=O)O)cc1)S(=O)(=O)c1ccc(C)cc1,20.1%,4.7%,i,4.1%,·,-4.0%
CN(Cc1cnc2ccccn12)C1CCN(c2cccc(NC(=O)c3cccnc3)c2)CC1,·,·,i,5.1%[9.04 µM],·,?
Cc1ccccc1OCCC(=O)OCC(=O)c1c(N)n(CC(C)C)c(=O)n(C)c1=O,0.2%,-0.9%,i,?,1.3%,?
SMILES,HepG2 viability,TGFb SMAD3 inh,ATXN viability,DT40 TDP1 CPT,ATXN2 expr inh,DT40 TDP1 no CPT
Cc1onc(-c2ccccc2)c1C(=O)Nc1ccccc1NC(=O)c1c(-c2ccccc2)noc1C,-0.2%,?,i,14.6µM*,-7.3%,18.4µM*
Cc1ccc(-c2csc3ncnc(Oc4cccc5ccc(C)nc45)c23)cc1,-2.2%,1.6%,i,?,·,20.6µM*
CCOC(=O)C1C(=O)Nc2nc3ccccc3n2C1C(C)C (stereo not given),3.1%,?,i,3.4%,9.2%,2.6%
Cc1cc(Br)ccc1NC(=O)C(C)c1ccc([N+](=O)[O-])cc1 (stereo not given),-0.5%,-11.4%,i,?,·,25.9µM*
CC(C)c1ccc(NC(=O)CN2C(=O)CSc3ccc(S(=O)(=O)N4CCCC4)cc32)cc1,-13.9%,-28.7%,·,16.4µM*,·,16.4µM*
CC(C)CC(=O)Nc1c(C(=O)N2CCN(c3ccccc3F)CC2)oc2ccccc12,7.2%,-3.0%,·,13µM*,·,10.3µM*
CCN(Cc1nc2ccccc2c(=O)[nH]1)C(=O)c1cccc(NC(=O)c2cccs2)c1,-42.7%,?,i,11.6µM*,0.2%,?
CCOc1nc2c(c(-c3cccs3)c1C#N)Cc1ccccc1-2,-4.6%,-1.8%,i,-13.4%,-2.4%,-9.0%
CC(=O)NC(=S)Nc1ccc(S(=O)(=O)Nc2nc(C)cc(C)n2)cc1,-0.5%,2.0%,i,17.5%,5.7%,1.4%
COc1cc2c(cc1OC)C(=O)C(c1ccc3c(c1)OCO3)CC2 (stereo not given),2.6%,-1.4%,i,?,·,?
COc1ccc(NC(=O)CN2C(=O)COc3ccc(S(=O)(=O)N4CCCCCC4)cc32)cc1,3.0%,16.0%,?,4.61µM*,4.6%,16.4µM*
Cc1nn(CC(=O)NCCc2ccccc2)c(=O)c2ccccc12,0.1%,-29.7%,i,-3.3%,5.4%,-3.4%
O=C(NCCCN1CCOCC1)c1c(-c2ccccc2)sc2ccccc12,-38.4%,0.7%,i,?,-3.5%,?
